# Data as given in PubChem BioAssay.
# Where “and” joins values, the source holds several entries; their conditions need not be identical. Equal values may be shown once. For part of these data: Entries with a potency or affinity are not part of this list. Calls of active or inactive are those of the source.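 How the source made its calls, unless noted: active means compounds whose cell count with miR-34 switched on is under 0.7 times the count with it off; inactive means the rest.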
# Legend:
# [1] = compounds altering circadian rhythm period length – cell-based, LOPAC library, luminescence reporter (AID 2774; call rule not given here;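 further: values are relative to mean of DMSO wells on each plate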); details: circadian reporter cells, at 7 µM, actives lie on both sides
# [2] = test system: Hepatitis C virus NS3 helicase; test: blockers of NS3h binding to ssDNA – biochemical, fluorescence polarization, LOPAC1280 library, primary screen (AID 687035; in the data active means inhibition above about 37%); details: Purified HCV NS3 helicase, Cy5-dT15 ssDNA binding fluorescence polarization; stronger effect = higher value; concentration not given here
# [3] = compounds altering Cy5-DNA-NS3h complex signal – biochemical, LOPAC1280, artefact control for HCV NS3 helicase inhibitor project (AID 687037; call rule not given here); details: Cy5-DNA-NS3h complex fluorescence interference counterscreen
# [4] = biological target: 6-phosphogluconate dehydrogenase, decarboxylating (Homo sapiens) (UniProt P52209); test: inhibition of human phosphogluconate dehydrogenase – biochemical, recombinant enzyme, NADPH absorbance, primary screen (AID 1159550;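 active means at least 20% inhibition of 6-phosphogluconate dehydrogenase activity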); details: recombinant 6PGD, NADPH absorbance 341 nm; at 10 µM; stronger effect = higher value
# 6-phosphogluconate dehydrogenase, decarboxylating (Homo sapiens), sequence (P52209 whole entry, looked up): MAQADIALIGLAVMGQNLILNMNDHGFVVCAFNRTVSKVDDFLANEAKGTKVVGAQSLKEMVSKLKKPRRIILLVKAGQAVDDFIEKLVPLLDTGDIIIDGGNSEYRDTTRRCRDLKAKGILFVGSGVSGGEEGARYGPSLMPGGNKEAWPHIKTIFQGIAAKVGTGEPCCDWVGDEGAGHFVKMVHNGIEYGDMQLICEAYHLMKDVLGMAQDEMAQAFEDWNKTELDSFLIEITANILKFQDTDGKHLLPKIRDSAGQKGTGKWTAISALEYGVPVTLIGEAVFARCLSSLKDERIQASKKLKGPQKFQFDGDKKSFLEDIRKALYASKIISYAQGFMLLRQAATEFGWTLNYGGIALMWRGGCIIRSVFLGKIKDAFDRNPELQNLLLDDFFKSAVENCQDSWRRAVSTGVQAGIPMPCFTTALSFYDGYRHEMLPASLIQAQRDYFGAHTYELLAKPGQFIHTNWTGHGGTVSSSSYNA
# [5] = EMT-state selective cytotoxicity in co-culture – imaging, PC-3E GFP, TEM4-18 mCherry, primary screen (AID 1345086;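 active means compounds killing one labelled cell type while sparing the other, by normalised counts and ratio limits, not self-fluorescent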;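 on all read-outs here: cells exposed to compound for 72 h before imaging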;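 on red/green cell ratio (normalised): normalised mesenchymal count divided by normalised epithelial count so high means epithelial killing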); details: PC-3E GFP / TEM4-18 mCherry co-culture, imaging cell counts, at 1 µM; for red/green cell ratio (normalised): actives lie on both sides, counts scaled to control wells, 1 = unselective
# [6] = viability loss with induced miR-34 in A549 – imaging, A549 dox-inducible miR-34, nuclei and caspase counts, primary screen (AID 1347080); details: A549 miR-34 inducible, Hoechst nuclei count, 48 h
# [7] = blockers of cellular phospholipid synthesis – cell-based, LOPAC library, screen 4, primary screen (AID 1347384; call rule not given here); details: animal cells, phospholipid biosynthesis inhibition screen; at 10 µM
# [8] = biological target: Mitogen-activated protein kinase 7 (Homo sapiens) (UniProt Q13164); test: Gal4-ERK5 driven luciferase induction – cell-based, HTS, primary screen (AID 1508626;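 active means luciferase signal above three times the same-plate solvent-only control wells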;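 further: luciferase driven by Gal4-ERK5 fusion binding five Gal4 sites before minimal TATA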); details: HeLa Gal4-ERK5 transactivation, 18 h, at 5 µM, stronger effect = higher value
# Mitogen-activated protein kinase 7 (Homo sapiens), sequence (Q13164 whole entry, looked up, the tested form may be a part): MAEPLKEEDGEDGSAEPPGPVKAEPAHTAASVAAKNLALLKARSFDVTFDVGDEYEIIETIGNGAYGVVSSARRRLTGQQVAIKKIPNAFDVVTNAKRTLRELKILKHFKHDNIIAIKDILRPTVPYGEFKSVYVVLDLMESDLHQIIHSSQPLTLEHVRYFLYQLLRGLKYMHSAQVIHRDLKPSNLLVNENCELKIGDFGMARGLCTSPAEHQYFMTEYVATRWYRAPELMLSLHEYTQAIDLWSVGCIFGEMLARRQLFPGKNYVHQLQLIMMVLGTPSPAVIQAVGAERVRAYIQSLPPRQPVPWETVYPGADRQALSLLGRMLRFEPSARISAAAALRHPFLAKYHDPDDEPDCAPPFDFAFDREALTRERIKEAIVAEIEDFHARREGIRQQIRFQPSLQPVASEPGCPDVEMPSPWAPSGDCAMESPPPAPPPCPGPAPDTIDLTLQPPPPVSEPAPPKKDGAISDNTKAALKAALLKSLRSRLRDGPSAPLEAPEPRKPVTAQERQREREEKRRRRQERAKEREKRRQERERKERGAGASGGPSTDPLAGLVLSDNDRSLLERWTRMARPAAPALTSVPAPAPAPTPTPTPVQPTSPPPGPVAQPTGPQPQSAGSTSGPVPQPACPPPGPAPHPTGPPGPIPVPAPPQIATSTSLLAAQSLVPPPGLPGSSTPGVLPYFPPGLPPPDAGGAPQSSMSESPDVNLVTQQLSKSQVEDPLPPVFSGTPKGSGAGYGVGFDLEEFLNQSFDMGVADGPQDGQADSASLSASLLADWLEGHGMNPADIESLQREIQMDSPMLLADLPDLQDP
# [9] = galactose survival enhancers in mitochondrial complex I cybrids – cell-based, galactose medium, ATP luminescence, primary screen (AID 1645843;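 active means z-score of at least 1.8 in each of two replicates, scored against plate mean and spread of sample wells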;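 further: positive z means more ATP and so rescue of galactose-driven cybrid death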); details: complex I mutant cybrid cells, 72 h, stronger effect = higher value
# [10] = MELAS cybrid and Rieske KO viability enhancers – cell-based, MELAS cybrids, Rieske KO mouse fibroblasts, CellTiter-Glo, primary screen (AID 1508586;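 active means mean z-score across replicates of 1.96 or higher in either the MELAS or the Rieske mutant cell line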;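 further: z relative to plate mean and SD of compound and empty wells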); details: low glucose
# [11] = P. berghei load reduction in hepatocytes – cell-based, HepG2, luciferase luminescence, HepG2 viability, primary screen (AID 624349; in the data active means parasite load remaining mostly below about 12%, no sharp cut-off; inactive means mostly above about 10%;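 further: 100% = mean of DMSO negative control wells on the same plate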); details: P. berghei liver stage in HepG2, luciferase luminescence, concentration not given here; parasite load remaining: stronger effect = lower value; viability: measured here: HepG2 viability without parasites
# [12] = blockers of polyQ-driven CASP3 activation – cell-based (AID 1583); details: polyglutamine-induced caspase-3 activation, cell assay; stronger effect = higher value;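 tested at 10 µM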
# [13] = yeast 75Q aggregation reduction – 75Q-TubU reporter (AID 1593); details: Yeast 75Q polyglutamine aggregation reporter
# [14] = restoration of touch response, mutant HTT neurons – whole organism, C. elegans mechanosensory neurons, N-terminal huntingtin (AID 1599); details: C. elegans polyQ-huntingtin mechanosensory neurons, stronger effect = higher value
# [15] = blockers of cytochrome c efflux from mitochondria – biochemical, purified mitochondria (AID 1603); details: stronger effect = lower value;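 further: mouse liver mitochondria challenged with calcium chloride; signal normalized to the plate average as 100%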
# [16] = polyglutamine aggregate formation blockers (AID 1604); details: polyglutamine-induced protein aggregation inhibition assay; stronger effect = higher value; tested at 2.5 µM
# [17] = glutamate transport activators, MN-1 cells, MN-1 cell line (AID 1612); details: MN-1 motor neuron cells, stronger effect = higher value;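 further: tested at 1 µM final; 0% = mean of DMSO vehicle wells on each plate; positive means more glutamate uptake than control and negative means less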
# [18] = GFP-Q80 aggregate reduction, neuronal-like cells, cell-based, NGF-treated PC12, GFPQ80 (AID 1614); details: PC12 NGF-treated GFP-polyQ80 inclusion reduction;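 further: lower means fewer inclusions and 0 means no inclusions at all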
# [19] = 75Q-TubH aggregate inhibition, S. cerevisiae, yeast (AID 1616); details: S. cerevisiae 75Q-TubH polyglutamine aggregation suppression; stronger effect = higher value
# [20] = measured here: epithelial PC-3E GFP cell survival
# [21] = measured here: mesenchymal TEM4-18 mCherry cell survival
# [22] = stronger effect = lower value, cell number ratio, induced over uninduced
# [23] = measured here: relative caspase fold change +Dox/-Dox
# [24] = measured here: total cells with miR-34 induction, stronger effect = lower value
# [25] = measured here: total cells without miR-34 induction
# [26] = MELAS cybrid survival, CellTiter-Glo 48 h, stronger effect = higher value
# [27] = Rieske KO mouse fibroblast survival, CellTiter-Glo 72 h
smiles,measurement,setting,value
O=C(/C=C/c1ccc(O)c(O)c1)OCCc1ccccc1,period change,[1],0.335 h (inactive)
same,inhibition,[2],-2% (inactive)
same,fluorescence ratio (interference),[3],1 (inactive)
same,inhibition,[4],14% (inactive)
same,red/green cell ratio (normalised),[5],0.72 (inactive)
same,normalised cell number,[5]; [20],1.3
same,normalised cell number,[5]; [21],0.94
same,fold change,[6]; [22],1.03 (inactive) and 1.01 (inactive) and 1.12 (inactive)
same,outcome,[7],inactive
same,luciferase signal,[8],56 AU (inactive)
same,z-score,[9],-1.37 (inactive) and -0.615 (inactive)
OCC(O)C(O)C(O)CO (stereo not given),inhibition,[4],-9.83% (inactive)
same,red/green cell ratio (normalised),[5],1.02 (inactive) and 0.91 (inactive)
same,normalised cell number,[5]; [20],0.96 and 1.18
same,normalised cell number,[5]; [21],0.97 and 1.07
same,fold change,[6]; [22],0.884 (inactive)
same,fold change,[6]; [23],0.816
same,cell count,[6]; [24],9100
same,cell count,[6]; [25],10300
same,z-score,[10]; [26],-0.33 (inactive)
same,z-score,[10]; [27],0.446
same,luciferase signal,[8],36 AU (inactive)
O=C(CCc1ccc(O)cc1)c1c(O)cc(O)cc1O[C@@H]1O[C@H](CO)[C@@H](O)[C@H](O)[C@H]1O,parasite load remaining,[11],28.4% (inactive)
same,viability,[11],69.5%
same,inhibition,[4],5.05% (inactive)
same,red/green cell ratio (normalised),[5],1 (inactive)
same,normalised cell number,[5]; [20],0.89
same,normalised cell number,[5]; [21],0.89
same,fold change,[6]; [22],0.867 (inactive)
same,fold change,[6]; [23],1.41
same,cell count,[6]; [24],9120
same,cell count,[6]; [25],10500
same,z-score,[10]; [26],-0.633 (inactive)
same,z-score,[10]; [27],-1.43
same,luciferase signal,[8],28 AU (inactive)
same,z-score,[9],-0.075 (inactive)
COc1ccc(-c2cc(=O)c3c(O)cc(O)cc3o2)cc1O,inhibition,[4],11.1% (inactive)
same,red/green cell ratio (normalised),[5],0.91 (inactive)
same,normalised cell number,[5]; [20],1.34
same,normalised cell number,[5]; [21],1.22
same,fold change,[6]; [22],0.906 (inactive)
same,fold change,[6]; [23],0.637
same,cell count,[6]; [24],8940
same,cell count,[6]; [25],9870
same,z-score,[10]; [26],-0.264 (inactive)
same,z-score,[10]; [27],0.709
NC(N)=NC(N)=Nc1ccccc1,inhibition,[12],53.4% and -16.9%
same,score,[13],1.25 and 0.9
same,rescue above control,[14],-3.01 and 7.54
same,cytochrome c release ratio,[15],0.86 and 1.03
same,inhibition of aggregation,[16],72.2% and 69.7%
same,glutamate uptake change,[17],-1.79% and -11.1%
same,inclusion score,[18],2
same,aggregation suppression score,[19],1.39 and 0.87
same,period change,[1],0.065 h (inactive)
same,inhibition,[2],-3% (inactive)
same,fluorescence ratio (interference),[3],1 (inactive)
same,inhibition,[4],-4.29% (inactive)
same,red/green cell ratio (normalised),[5],0.97 (inactive)
same,normalised cell number,[5]; [20],1.24
same,normalised cell number,[5]; [21],1.2
same,fold change,[6]; [22],1 (inactive) and 0.938 (inactive)
same,fold change,[6]; [23],1.38 and 0.627
same,cell count,[6]; [24],9810 and 9310
same,cell count,[6]; [25],9810 and 9920
same,outcome,[7],inactive
same,z-score,[9],0.085 (inactive) and -0.065 (inactive)
c1ccc2c(Cc3c[nH]c4ccccc34)c[nH]c2c1,inhibition,[4],2.37% (inactive)
same,red/green cell ratio (normalised),[5],0.91 (inactive)
same,normalised cell number,[5]; [20],1.11
same,normalised cell number,[5]; [21],1.01
same,fold change,[6]; [22],0.926 (inactive)
same,fold change,[6]; [23],0.966
same,cell count,[6]; [24],4780
same,cell count,[6]; [25],5160
